{"source": "ChEMBL document CHEMBL3988442", "about": "“University of Dundee, Small-Polar-MMV Screening Library” (2021)", "note": "Screen size: about 48,000 compounds; about 13,000 (27%) showed an effect of 50% or more. The list shows a part of the results.", "data": [{"tested_on": "Wolbachia pipientis", "assay": "Anti-Wolbachia Cell-Based Screen", "assay_type": "functional", "design": "scale not given: in the data most compounds retested in dose-response had high values", "conditions": "5 µM", "units": {"Percent Effect": "%"}, "values": [{"compound": "c1cc(CCN2CCCC2CN2CCCCC2)ccn1", "note": "(centres undefined)", "Percent Effect": 39.01}, {"compound": "Cc1ccc(C(=O)NCCNCC2CNc3ccnn3C2)cc1", "note": "(centres undefined)", "Percent Effect": -8.644}, {"compound": "O=C(NC1CC1)[C@@]12CCO[C@@H]1CCN(Cc1ccc3c(c1)OCO3)C2.O=C(O)C(F)(F)F", "Percent Effect": 117}, {"compound": "O=C(C[C@@H]1COC[C@H]2CN(C3CCCC3)C[C@@H]12)NCc1cccnc1.O=C(O)C(F)(F)F.O=C(O)C(F)(F)F", "Percent Effect": 105.3}, {"compound": "Cc1cc(C)c2c(N3CCN(C(=O)N4CCOCC4)CC3)ncnc2n1", "Percent Effect": 86.86}, {"compound": "COCC1CN(CC2CCOCC2)Cc2cn(CC3CCCC3)nc21", "note": "(centres undefined)", "Percent Effect": -7.587}, {"compound": "COCCn1cnc2ccc(NC(=O)c3ccc(OC)cc3)cc2c1=O", "Percent Effect": 162.9}, {"compound": "CCC(=O)N1CCC(c2cncc(Oc3cccnc3)n2)CC1", "Percent Effect": 118.9}, {"compound": "Cc1noc(C)c1C(=O)NCc1ccnc(OCC(F)(F)F)c1", "Percent Effect": -2.057}, {"compound": "Cc1cnc(CN(C)CC2CCCN2c2cccnn2)cn1", "note": "(centres undefined)", "Percent Effect": -5.64}, {"compound": "Cc1cc(C)n(C2CN(CC(O)Cn3cccn3)C2)n1", "note": "(centres undefined)", "Percent Effect": -3.488}, {"compound": "CN(Cc1cccnc1)CC1CC12CCN(Cc1nccs1)CC2", "note": "(centres undefined)", "Percent Effect": 11.24}, {"compound": "CCC(CNC(=O)c1ccccn1)N1CCc2ccccc2C1", "note": "(centres undefined)", "Percent Effect": 2.728}, {"compound": "N#Cc1ccc(CC(=O)N2CCCC(n3cccn3)C2)cc1", "note": "(centres undefined)", "Percent Effect": 3.73}, {"compound": "CN(C)C(=O)CCC[S+]([O-])Cc1ccc(Cl)c(Cl)c1", "note": "(centres undefined)", "Percent Effect": -0.5151}, {"compound": "CC(C)(C)c1nc(CN2CCC(c3nc4cc(Cl)ccc4o3)CC2)no1", "Percent Effect": -20.96}, {"compound": "COc1ccccc1N1CCC(CNCc2cccc(OC)c2OC)C1", "note": "(centres undefined)", "Percent Effect": 0.729}, {"compound": "Cc1nn(C)c(N(C)C)c1CNCc1ccc(N(C)C)nc1", "Percent Effect": 0.9542}, {"compound": "O=C(c1cccc2cccnc12)N1CCCN(c2cccnn2)CC1", "Percent Effect": 11.56}, {"compound": "O=C(c1ccccn1)N1C[C@@H]2CC[C@H](C1)N(C(=O)CCC1CCCC1)C2", "Percent Effect": -23.02}, {"compound": "Cc1noc(C(C)N2CCN(CC(=O)N3CCCC3)CC2)n1", "note": "(centres undefined)", "Percent Effect": 104.8}, {"compound": "CC(=O)NCc1noc2c1CN(Cc1cccs1)CC2", "Percent Effect": -5.877}, {"compound": "CC(C)COc1cncc(N2CCCC(CC(N)=O)C2)n1", "note": "(centres undefined)", "Percent Effect": 119.8}, {"compound": "O=C(NCCN1CCC(c2cccs2)CC1)c1ccc(F)cc1Cl", "Percent Effect": 122.6}, {"compound": "Cc1ccc(C(=O)Cc2c(Cl)nc3n(C)c(=O)n(C)c(=O)n23)cc1", "Percent Effect": 91.64}, {"compound": "Cc1nc(CN2CCC(N(C)Cc3nnc(C4CC4)n3C)C2)oc1C", "note": "(centres undefined)", "Percent Effect": 102.1}, {"compound": "CCS(=O)(=O)c1nccn1-c1cccc(F)c1", "Percent Effect": -14.2}, {"compound": "O=C(c1csc(-c2ccco2)n1)N(CC1CCOC1)C1CC1", "note": "(centres undefined)", "Percent Effect": -4.102}, {"compound": "CC(C)CC(C)N(C)Cc1nnc(-c2ccco2)o1", "note": "(centres undefined)", "Percent Effect": 9.065}, {"compound": "COc1cccc(N2CCN(C(=O)C(O)CC(C)C)CC2=O)c1", "note": "(centres undefined)", "Percent Effect": 12.91}, {"compound": "COC(=O)C(C)NCc1ccc2[nH]c(C)c(C)c2c1", "note": "(centres undefined)", "Percent Effect": -1.475}, {"compound": "Cc1ccc(CN2CC[C@H]3[C@H]2CCN3S(=O)(=O)C2CC2)s1.O=C(O)C(F)(F)F", "Percent Effect": -4.175}, {"compound": "Cc1ncc(C)c(N2CCCC(CO)(Cc3cccc(Cl)c3)C2)n1", "note": "(centres undefined)", "Percent Effect": -4.145}, {"compound": "CN(C)CC(=O)N1CCC2(CC1)COC(COc1ccccn1)C2.O=C(O)C(F)(F)F.O=C(O)C(F)(F)F", "note": "(centres undefined)", "Percent Effect": 11.11}, {"compound": "CCS(=O)(=O)NC1CCCN(c2cc(C)ccc2F)C1=O", "note": "(centres undefined)", "Percent Effect": -7.776}, {"compound": "Cc1c(Cl)c(CN2CCCC2Cn2cncn2)nc2ccccc12", "note": "(centres undefined)", "Percent Effect": 0.2475}, {"compound": "COCc1cc(N(C)Cc2cnccn2)nc(C(C)(C)C)n1", "Percent Effect": 4.515}, {"compound": "Cc1ccc(C(CNCC2CC2)N2CCOCC2)s1", "note": "(centres undefined)", "Percent Effect": -12.57}, {"compound": "CC(C)c1cc(NC(=O)c2cccnc2)[nH]n1", "Percent Effect": 108.7}, {"compound": "Cc1noc(CN(Cc2ccco2)Cc2cccc3c2OCO3)n1", "Percent Effect": -16.92}, {"compound": "Cc1cccc(NC(=O)[C@@H]2CCCN2CC(=O)N2CCCCCC2)n1", "Percent Effect": 2.208}, {"compound": "Cc1ccc2c(c1)c(CNC(=O)C1CCN(CC(N)=O)CC1)nn2C", "Percent Effect": 11.07}, {"compound": "CN(C)C(=O)NC1COC2(CCN(Cc3ccco3)CC2)C1", "note": "(centres undefined)", "Percent Effect": -11.16}, {"compound": "c1ccc(OCCCN2CCOC(CNc3cccnn3)C2)cc1", "note": "(centres undefined)", "Percent Effect": 96.43}, {"compound": "COc1ccc([C@@H]2CN(Cc3cccnc3N)C[C@H]2NC(C)=O)cc1", "Percent Effect": 100.4}, {"compound": "COc1ccc(N2CCN(C(=O)CCn3nccc3C)CC2(C)C)cc1", "Percent Effect": -0.9656}, {"compound": "COc1ccc(CNC(=O)NC(C)Cn2cccn2)cc1O", "note": "(centres undefined)", "Percent Effect": 8.397}, {"compound": "COc1cc(C(C)NCc2cscn2)ccc1SC(F)F", "note": "(centres undefined)", "Percent Effect": -37.81}, {"compound": "O=C1NC2(CCN(Cc3ccccc3Cl)CC2)CC1c1ccccc1", "note": "(centres undefined)", "Percent Effect": 14.18}, {"compound": "CCc1nc(CN(C)CC(c2cccs2)N2CCOCC2)no1", "note": "(centres undefined)", "Percent Effect": -2.837}, {"compound": "O=C(NS(=O)(=O)Cc1ccc(F)cc1)C1CCOc2ccccc21", "note": "(centres undefined)", "Percent Effect": -4.826}, {"compound": "Cn1cnnc1C1CCCN(C(=O)NCc2ccc3c(c2)OCO3)C1", "note": "(centres undefined)", "Percent Effect": -7.5}, {"compound": "COc1ccccc1CCC(=O)N1C[C@H](c2ccccc2)[C@@H](N)C1", "Percent Effect": -7.051}, {"compound": "COC(=O)c1ccc(NC(=O)[C@@H]2CCCN2C(=O)c2ccco2)s1", "Percent Effect": -1.409}, {"compound": "CC(C)=CCN1CCN(C(=O)c2snnc2C)[C@H]2CS(=O)(=O)C[C@H]21", "Percent Effect": -1.087}, {"compound": "CCn1ncnc1C(C)NC(=O)CC1CCN(C(C)C)CC1", "note": "(centres undefined)", "Percent Effect": -18.67}, {"compound": "Cc1noc(C(C)C)c1C(=O)NCCCN1CCC(C)CC1", "Percent Effect": 80.48}, {"compound": "Fc1cccc(N2CCCC3(CN(Cc4nccs4)CCO3)C2)c1.O=C(O)C(F)(F)F.O=C(O)C(F)(F)F", "note": "(centres undefined)", "Percent Effect": -19.19}, {"compound": "Cc1cnc2c(c1)N(C(=O)c1ccc(=O)n(C)c1)CCO2", "Percent Effect": 10.48}]}]}
